From PubChem
Most compounds without a hit are left out; they make up all but 2.1% or so of the library.
IL1B NFkB pot = enhances IL-1B driven NFkB nuclear translocation; HUVEC IL-1B NFkB p65 nuclear translocation imaging; activation, % at 2 µM; 94,000 tested, 0.3% active; AID 819;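 active = activation above 40%, about the mean plus 3 SD, also judged a hit on visual image review; inconclusive = activation above 40% but not a hit on visual review; inactive = activation not above 40% and no visual hit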;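 also: percent activation is computed from the nuclear over cytoplasmic p65 intensity ratio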
PLAP act = activators of human placental alkaline phosphatase; 96,000 tested, 1.2% active; AID 696; purified PLAP enzyme, luminescent substrate read-out; hits give high values; activation fold at 20 µM; P05187; in the data active = activation fold above about 2
TNAP act mid DEA = human TNAP activation, intermediate phosphate acceptor | purified TNAP, CDP-star luminescence, 100 mM DEA, 30 min; hits give high values; scale: 0 levamisole-inhibited, 1 vehicle-only enzyme | activation factor at 20 µM | P05186 | 64,000 tested, under 10 active;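 active = activation factor of at least 2 at 20 µM, relative to controls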
Target sequence (P05186 whole entry, looked up): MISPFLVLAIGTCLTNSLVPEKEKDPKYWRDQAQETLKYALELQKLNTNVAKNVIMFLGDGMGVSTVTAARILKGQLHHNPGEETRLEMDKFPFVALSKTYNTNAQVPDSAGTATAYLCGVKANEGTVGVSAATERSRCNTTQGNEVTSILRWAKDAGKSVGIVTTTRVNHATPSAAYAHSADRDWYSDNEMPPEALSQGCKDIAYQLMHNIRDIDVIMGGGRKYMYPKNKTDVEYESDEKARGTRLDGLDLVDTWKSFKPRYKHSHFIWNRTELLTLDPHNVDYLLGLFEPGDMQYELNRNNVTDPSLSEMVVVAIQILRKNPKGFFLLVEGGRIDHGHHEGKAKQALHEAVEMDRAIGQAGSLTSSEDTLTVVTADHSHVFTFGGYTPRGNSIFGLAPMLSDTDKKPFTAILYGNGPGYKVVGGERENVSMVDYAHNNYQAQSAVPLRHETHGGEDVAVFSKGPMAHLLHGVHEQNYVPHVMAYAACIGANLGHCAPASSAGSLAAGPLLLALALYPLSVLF
IL1B cytotox = toxic to HUVEC cells under IL-1B stimulation. HUVEC cell count loss, Hoechst imaging, IL-1B stimulated. cell count reduction, % at 2 µM. 94,000 tested, 0.41% active;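 active = cell count reduction more than 3 SD above the screen-wide mean, cut at about 70% in these data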;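 also: normalized per plate to untreated control cells as the no-loss baseline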
NFkB transloc inh = blocks IL-1B driven NFkB nuclear translocation in HUVEC cells. HUVEC IL-1B NFkB p65 nuclear translocation imaging. inhibition, % at 2 µM. 94,000 tested, 0.43% active;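 active = inhibition above about 30% together with a positive call from visual inspection of the well image, limit read from the data; inconclusive = inhibition above a set limit but visual check negative; inactive = inhibition not above a set limit, visual check negative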;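 also: nuclear over cytoplasmic p65 intensity ratio measured by imaging; 0% = IL-1B stimulated DMSO wells and 100% = unstimulated DMSO wells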
* marks the source's active call; other numbers are inactive results; ? = inconclusive; . = no result given.

SMILES | IL1B NFkB pot | PLAP act | TNAP act mid DEA | IL1B cytotox | NFkB transloc inh
Cc1nc(N2CCC(C(N)=O)CC2)c2nnn(Cc3ccccc3)c2n1 | . | 0.9 | 1 | . | .
CC(=O)Nc1nc2n(n1)C(c1ccc(F)cc1)C=C(c1ccccc1)N2 (configuration not stated) | 5 | 1.1 | 0.9 | -1 | -5
CN(C)N=Nc1ccc(S(=O)(=O)N2CCSC2C(=O)O)cc1 (configuration not stated) | 17 | . | . | -10 | -17
O/N=C1/CCCSc2ccccc21 | 48* | 1 | 0.9 | 6 | -48
O=C(NCCN1CCOCC1)c1cnn2c(-c3ccccc3)cc(-c3ccccc3)nc12 | 0 | 1 | . | 21 | 0
O=C(CN(Cc1ccco1)C(=O)Cn1nnc(-c2ccc(F)cc2)n1)NC1CCCC1 | 3 | 1.1 | 0.9 | 4 | -3
CCN(CC)c1nc2ccccc2c(N)c1-c1ccccc1 | -10 | 0.7 | . | 22 | 10
O=C(CCN1C(=O)/C(=C/c2cccc(Br)c2)SC1=S)NNC(=O)c1cccnc1 | 10 | 2.2* | . | 16 | -10
COc1cccc(CNCCNC(=O)c2ccco2)c1OC | 42* | 1.1 | . | -26 | -42
O=C(Cn1c(-c2cncs2)nc2ccccc21)NCCc1ccccc1 | 7 | 0.8 | 0.9 | 1 | -8
C=C(C)CNC(=S)NNC(=O)c1ccco1 | 11 | 2* | . | -13 | -11
CN(C)S(=O)(=O)N1CCN(S(=O)(=O)N(C)C)CC1 | 14 | 1.1 | 1.1 | 3 | -14
COc1ccccc1CO/N=C/NC(=O)c1c(OC)ccnc1Oc1ccc(F)cc1 | -1 | 1.3 | . | -25 | 1
COc1ccc(OC)c(C2C3=C(CCCC3=O)Nc3c2c(=O)n(C)c(=O)n3C)c1 (configuration not stated) | 22 | 1.4 | 0.9 | 86* | -22
Nc1c(C(=O)NCc2ccco2)c2nc3ccccc3nc2n1CCc1ccc(F)cc1 | 6 | 2* | . | -1 | -6
CCCc1nc(N2CCOCC2)c2sc(=S)n(-c3ccccc3)c2n1 | 18 | 0.9 | . | -33 | -18
Cc1cc(C)c2c(=O)[nH]c(SCC(=O)NCCc3ccccc3)nc2n1 | 10 | . | . | -18 | -10
CSc1nc(N(C)NC(=O)c2ccc(Cl)cc2)c2ccccc2n1 | -34 | 1 | . | 36 | 34*
CCOC(=O)Nc1oc2ccccc2c(=O)c1C | -36 | . | . | -6 | 36*
Cc1c(C#N)c(N=CN(C)C)c(C(=O)c2ccc(Br)cc2)n1-c1ccc(Cl)cc1 | 6 | 1.4 | . | -4 | -6
CCOC(=O)c1cnc(Nc2nc3ccccc3o2)nc1C | -1 | 2.8* | . | -1 | 1
Cc1cc([N+](=O)[O-])nn1CC(=O)NNC(=S)Nc1ccc([N+](=O)[O-])cc1 | 27 | 1.1 | . | -36 | -27
Cc1ccc(C(C)C)c(OCCNS(C)(=O)=O)c1 | -10 | 1 | 0.8 | 84* | 10
Cc1onc(-c2c(F)cccc2Cl)c1C(=O)Nc1nc2ccccc2[nH]1 | 15 | 2* | . | 3 | -15
Cc1cc(Cl)ccc1NC(=O)CCCN1C(=O)CCC1=O | -43 | 0.8 | . | -4 | 43*
SMILES | IL1B NFkB pot | PLAP act | TNAP act mid DEA | IL1B cytotox | NFkB transloc inh
Cc1ccc(S(=O)(=O)NNC(=O)C(=O)NNc2ccccn2)cc1 | 2 | 2.4* | . | 1 | -2
CCn1c(SCC(=O)NCc2cccs2)nnc1-c1ccncc1 | 25 | 0.9 | 0.9 | 2 | -25
CCN(CC)CCn1c2ccccc2c2nc(C)sc21 | 4 | 1.6 | 0.9 | 8 | -4
COc1ccc(C(=O)N2CCCCC2)cc1S(=O)(=O)Nc1cccc(C(=O)O)c1 | 3 | . | . | -7 | -3
CC(=O)Nc1nc(C)c(C(C)=O)s1 | 25 | 0.9 | . | -19 | -25
O=C(CCNS(=O)(=O)c1cccs1)N1CCc2ccccc2C1 | -99 | 0.8 | 0.9 | -4 | 99*
O=C(NC1CC1)C1CC(=O)N(C2CCCCC2)C1 (configuration not stated) | 121* | 0.9 | 0.9 | 5 | -121
Cc1cc(C)nc(NC2=NCC(=O)N2c2ccccc2Br)n1 | 20 | . | 0.9 | 21 | -20
Clc1cccc(OCCn2cncn2)c1Cl | 45* | 0.9 | 0.9 | -46 | -45
CCOC(=O)c1[nH]c2cc(OC)c(OC)cc2c1NC(=O)C(C)N1CCN(Cc2ccccc2)CC1 (configuration not stated) | -32 | 1.6 | 0.8 | -3 | 32*
O=c1c2c3c(sc2nc2sc(C4CC4)nn12)CCCC3 | -88 | 1 | 0.9 | 78* | 88*
Cc1ccc(SCc2[nH]nc3c2C2(C(=O)N(C)c4ccccc42)C(C#N)=C(N)O3)cc1 (configuration not stated) | 31 | 2* | 1 | 6 | -31
CCCCCCCCCCSc1n[nH]c(NC(C)=O)n1 | 11 | 2.9* | . | -14 | -6
CCC1C(=O)Nc2nc(-c3ccccc3)c(-c3ccccc3)n2N=C1C (configuration not stated) | 120* | 1.8 | . | 13 | -120
COc1ccc(-c2n[nH]c(=S)n2C2CCCCC2)cc1 | -2 | 2* | 0.9 | 4 | 2
COc1ccc(N2CCN(CC(=O)Nc3nc4c(s3)CC(C)CC4)CC2)cc1 (configuration not stated) | 0 | 2.9* | 1.2 | -11 | 0
CCC(=O)Nc1cc(C)c(NC(=O)c2ccccc2OC)cn1 | 5 | 1 | 0.9 | -24 | -5
CC(=O)Nc1ccc(Nc2ncnc3c2cnn3-c2ccc(C)cc2C)cc1 | -2 | 2* | . | 22 | 2
Cc1ccc(-n2cnnn2)c(S(=O)(=O)N2CCOCC2)c1 | -35 | 1 | 0.9 | -67 | 35*
Cc1nc(S(=O)(=O)N(C)Cc2ccccc2)c(C#N)c(C)c1Cl | -31 | 0.8 | 0.9 | -8 | 31*
CC1CCCN(CC(O)CN)C1 (configuration not stated) | -5 | . | . | 7 | 5
O=C(NC1CCCC1)C1C2C=CC(C2)C1C(=O)N1CCOCC1 (configuration not stated) | 1 | 1.2 | 0.9 | 83* | -1
Cc1c(C(=O)NCCc2ccccc2)oc2ccc(S(=O)(=O)N3CCC4(CC3)OCCO4)cc12 | -10 | 1.1 | 0.9 | 8 | 10
O=c1[nH]c(NCc2ccco2)nnc1Cc1ccccc1Cl | -10 | 1 | 0.9 | 7 | 10
OC(COc1ccc(C2C=CCC2)cc1)CN1CCCCC1 (configuration not stated) | -9 | 1.2 | 1 | 17 | 9
Cc1nc(S(=O)(=O)NC2CCCCC2)c(C#N)c(C)c1Cl | 20 | 0.8 | 1 | -14 | -20
Cc1ccc(C(=O)OCn2ncc(Cl)c(Cl)c2=O)cc1 | -79 | 0.8 | . | 20 | 79*
